Reference: PubChem BioAssay AID1159580 (chemical genetic matrix, 2015)
In all, about 5,500 compounds went through this assay and about 2,000 (36%) were called active. Not shown: some 18% with an inconclusive outcome. Rule as the data show it: active = normalized growth mostly below about 0.91 (no sharp cut-off); inconclusive = no clear call, values can overlap the other calls; inactive = mostly above about 0.92. Some of the results follow.

Assay: chemical genetic growth profiling, strain panel (AID 1159580);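 also: tested at 20 µM; growth read once vehicle control cultures reached saturation at 30 °C; 1 = growth at the plate median or of vehicle wells; lower values mean less growth of the strain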
Conditions: S. cerevisiae deletion strains, growth OD

Measured: normalized growth

O=C(NCC(c1ccccc1)c1c[nH]c2ccccc12)c1ccc(C(F)(F)F)cc1 (stereo unspecified)
inactive: locus YAR019C, strain CDC15, hits give low values 0.974 | locus YBL105C, strain PKC1, hits give low values 0.98 | locus YBR135W, strain CKS1, hits give low values 0.998 | locus YBR136W, strain MEC1, hits give low values 0.986 | locus YBR160W, strain CDC28, hits give low values 0.981 | locus YDL017W, strain CDC7, hits give low values 0.985 | locus YDL028C, strain MPS1, hits give low values 0.993 | locus YDL101C, strain DUN1, hits give low values 0.985 | locus YDL108W, strain KIN28, hits give low values 0.992 | locus YDL132W, strain cdc53, hits give low values 0.992 | locus YDL214C, strain PRR2, hits give low values 1.15 | locus YDR052C, strain DBF4, hits give low values 0.993 | locus YDR054C, strain cdc34, hits give low values 0.984 | locus YDR226W, strain ADK1, hits give low values 0.971 | locus YDR477W, strain SNF1, hits give low values 0.98 | locus YER123W, strain YCK3, hits give low values 0.971 | locus YER133W, strain GLC7, hits give low values 0.979 | locus YFL009W, strain cdc4, hits give low values 1.04 | locus YFL029C, strain CAK1, hits give low values 0.989 | locus YFR003C, strain YPI1, hits give low values 1.01 | locus YFR019W, strain FAB1, hits give low values 0.984 | locus YFR028C, strain CDC14, hits give low values 0.979 | locus YGR040W, strain KSS1, hits give low values 1 | locus YGR052W, strain FMP48, hits give low values 1.02 | locus YGR092W, strain DBF2, hits give low values 0.993 | locus YHR079C, strain IRE1, hits give low values 0.981 | locus YHR082C, strain KSP1, hits give low values 1.04 | locus YHR205W, strain SCH9, hits give low values 1.01 | locus YIL147C, strain SLN1, hits give low values 0.985 | locus YJL095W, strain BCK1, hits give low values 0.996 | locus YJL128C, strain PBS2, hits give low values 0.932 | locus YJL157C, strain FAR1, hits give low values 0.989 | locus YJR016C, strain ILV3, hits give low values 0.99 | locus YJR066W, strain TOR1 (second series), hits give low values 0.97 | locus YJR066W, strain TOR1, hits give low values 0.998 | locus YKL048C, strain ELM1, hits give low values 1 | locus YKL067W, strain YNK1, hits give low values 0.948 | locus YKL101W, strain HSL1, hits give low values 0.969 | locus YKL193C, strain SDS22, hits give low values 0.994 | locus YKL203C, strain TOR2, hits give low values 1.08 | locus YLR133W, strain CKI1, hits give low values 0.992 | locus YLR403W, strain SFP1, hits give low values 0.985 | locus YML070W, strain DAK1, hits give low values 0.979 | locus YMR001C, strain CDC5, hits give low values 0.991 | locus YMR205C, strain PFK2 (second series), hits give low values 0.981 | locus YMR277W, strain FCP1, hits give low values 0.965 | locus YNL006W, strain LST8, hits give low values 1.01 | locus YNL020C, strain ARK1, hits give low values 0.982 | locus YNL161W, strain CBK1, hits give low values 0.995 | locus YNL183C, strain NPR1, hits give low values 1.02 | locus YNL207W, strain RIO2, hits give low values 0.979 | locus YNL222W, strain SSU72, hits give low values 0.986 | locus YNL307C, strain MCK1 (second series), hits give low values 0.954 | locus YOL078W, strain AVO1, hits give low values 0.99 | locus YOL136C, strain PFK27, hits give low values 0.963 | locus YOR061W, strain CKA2, hits give low values 0.995 | locus YOR119C, strain RIO1, hits give low values 1.02 | locus YOR231W, strain MKK1, hits give low values 1.02 | locus YOR329C, strain SCD5, hits give low values 0.995 | locus YPL031C, strain PHO85, hits give low values 0.993 | locus YPL153C, strain RAD53, hits give low values 0.967 | locus YPL204W, strain HRR25, hits give low values 0.96 | locus YPL209C, strain IPL1, hits give low values 0.994 | locus YPL256C, strain CLN2, hits give low values 0.909 | locus YPR025C, strain CCL1, hits give low values 0.997 | locus YPR106W, strain ISR1, hits give low values 0.976 | locus YPR111W, strain DBF20, hits give low values 0.956 | strain NNK1, hits give low values 0.988 | strain TSCII, hits give low values 0.978
active: locus YHR030C, strain SLT2, hits give low values 0.807 | locus YLR113W, strain HOG1, hits give low values 0.859
